The text below walks through data of PubChem BioAssay (NCI).

Some test systems named below: HCT-15 colon; HT29 colon; SNB-75 CNS; SNB-19 CNS; U251 CNS; PC-3 prostate; SK-MEL-5 melanoma; UACC-62 melanoma; LOX IMVI melanoma; SK-MEL-28 melanoma; SK-MEL-2 melanoma; EKVX NSCLC; SN12C renal; UO-31 renal; TK-10 renal; ACHN renal; CAKI-1 renal; A498 renal; CCRF-CEM leukemia; MOLT-4 leukemia.
Common to all, as to test: NCI-60 one-dose screen, 48 h (100 = growth as untreated, 0 = no growth, -100 = all killed)
Holding throughout (details): 10 µM unless noted

Values joined by “and” are separate entries in the source; they are usually repeats but may differ in a detail not shown here. Equal values may be shown once. The panel holds about 83,000 compounds, 20% with a hit somewhere; the sample as a whole holds those more often.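 96-well plates, one dose, 48 hours. Percent growth reported; active if below 10.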 Active and inactive are the calls of the source.

`COc1cc(Nc2nc3ccccc3nc2NS(=O)(=O)c2ccc(NC(=O)c3ccc(C)c(OC)c3)cc2)cc(OC)c1`: the growth is 60.3% (inactive) and 13.4% (inactive) in the assay with HCT-15 colon; 53.7% (inactive) and 5.41% (active) in the assay on HT29 colon; 32% (inactive) and -34.7% (active) in the assay on SNB-75 CNS; 68.2% (inactive) and 39.1% (inactive) in the assay with SNB-19 CNS; 55.4% (inactive) and 21.5% (inactive) in the assay with U251 CNS; 21.5% (inactive) and 11.1% (inactive) in the assay on PC-3 prostate. The growth with SK-MEL-5 melanoma was 85.3% (inactive) and -25.7% (active); in the assay on UACC-62 melanoma, 56.4% (inactive) and -32.5% (active); in the assay on LOX IMVI melanoma, 52.7% (inactive) and 2.52% (active); with SK-MEL-28 melanoma, 63.8% (inactive) and -17.5% (active); in the assay with SK-MEL-2 melanoma, 45.7% (inactive); in the assay with EKVX NSCLC, 40.1% (inactive) and 8.65% (active). For the same compound, the growth in the assay with SN12C renal was 49.1% (inactive) and 14.8% (inactive); in the assay with UO-31 renal, 12.2% (inactive) and -20% (active); with TK-10 renal, 54.1% (inactive) and -35.5% (active); in the assay with ACHN renal, 53.1% (inactive) and 1.39% (active); in the assay with CAKI-1 renal it was 62.2% (inactive) and -11.6% (active); in the assay with A498 renal, 18.9% (inactive) and -44.3% (active). Moreover, the growth is 20% (inactive) in the assay on CCRF-CEM leukemia; 37.5% (inactive) and 7.47% (active) in the assay with MOLT-4 leukemia.
As for `CCN(CC)CCCC(C)Nc1ccnc2cc(Oc3ccccc3)ccc12` (stereo not given), the growth was 52.7% (inactive) and 54.5% (inactive) with HCT-15 colon; 30.1% (inactive) with HT29 colon; 62.9% (inactive) and 99.8% (inactive) in the assay with SNB-75 CNS; 83.5% (inactive) and 94.5% (inactive) in the assay with SNB-19 CNS; 56.5% (inactive) and 60.4% (inactive) in the assay on U251 CNS; 61.9% (inactive) and 67.7% (inactive) with PC-3 prostate. Also, the growth in the assay on SK-MEL-5 melanoma is -87.1% (active) and 79.6% (inactive); with UACC-62 melanoma, 60.9% (inactive) and 92.8% (inactive); in the assay on LOX IMVI melanoma, 22.2% (inactive) and 39.3% (inactive); with SK-MEL-28 melanoma it was 1.01% (active) and 85.5% (inactive); in the assay with SK-MEL-2 melanoma it was 115% (inactive); in the assay with EKVX NSCLC it was 83.7% (inactive) and 74.9% (inactive). Also, the growth is 71.2% (inactive) and 74.4% (inactive) with SN12C renal; 49.2% (inactive) and 50.6% (inactive) in the assay on UO-31 renal; 91.3% (inactive) in the assay on TK-10 renal; 73.6% (inactive) and 80.6% (inactive) in the assay with ACHN renal; 68.8% (inactive) with CAKI-1 renal; 59.1% (inactive) and 55.4% (inactive) in the assay with A498 renal. Moreover, the growth with CCRF-CEM leukemia is 65.5% (inactive) and 56% (inactive); in the assay on MOLT-4 leukemia it was 65.1% (inactive) and 80.7% (inactive).
With `Cc1cccc(/C=C\C(=O)c2ccc(Cl)cc2)c1`, the growth with HCT-15 colon was 89.5% (inactive) and 96.6% (inactive); in the assay with HT29 colon, 84.1% (inactive) and 90.9% (inactive); in the assay on SNB-75 CNS, 98.9% (inactive) and 115% (inactive); in the assay with SNB-19 CNS, 91.6% (inactive) and 101% (inactive); in the assay with U251 CNS, 80.3% (inactive) and 98.9% (inactive); with PC-3 prostate it was 89.6% (inactive) and 83.7% (inactive). Besides, the growth is 108% (inactive) and 94.8% (inactive) in the assay with SK-MEL-5 melanoma; 96.8% (inactive) and 103% (inactive) in the assay with UACC-62 melanoma; 89.2% (inactive) and 91.6% (inactive) in the assay with LOX IMVI melanoma; 106% (inactive) and 111% (inactive) with SK-MEL-28 melanoma; 94.9% (inactive) and 100% (inactive) in the assay on SK-MEL-2 melanoma; 91.1% (inactive) and 94.3% (inactive) in the assay with EKVX NSCLC. For the same compound, the growth is 94.9% (inactive) and 97% (inactive) in the assay with SN12C renal; 68.3% (inactive) and 86.1% (inactive) with UO-31 renal; 75.5% (inactive) and 85.3% (inactive) in the assay with TK-10 renal; 102% (inactive) and 105% (inactive) in the assay on ACHN renal; 90.1% (inactive) and 85.1% (inactive) in the assay with CAKI-1 renal; 78.9% (inactive) and 54.4% (inactive) in the assay on A498 renal. Besides, the growth in the assay with CCRF-CEM leukemia was 84.3% (inactive) and 68.8% (inactive); with MOLT-4 leukemia, 90.2% (inactive) and 55% (inactive).
Turning to `O=C(CN1CCN(c2cc3c(cc2F)c(=O)c(C(=O)O)cn3C2CC2)CC1)Nc1ccc(Cl)cc1`, the growth was 83% (inactive) and 92.3% (inactive) with HCT-15 colon; 57.9% (inactive) and 100% (inactive) with HT29 colon; 79.7% (inactive) with SNB-75 CNS; 83.1% (inactive) and 90.9% (inactive) in the assay with SNB-19 CNS; 44.2% (inactive) and 102% (inactive) in the assay with U251 CNS; 80.1% (inactive) and 89.1% (inactive) with PC-3 prostate. Besides, the growth in the assay on SK-MEL-5 melanoma is 71.1% (inactive) and 83.5% (inactive); in the assay with UACC-62 melanoma, 63.6% (inactive) and 57.8% (inactive); in the assay on LOX IMVI melanoma, 61.1% (inactive) and 72.4% (inactive); in the assay with SK-MEL-28 melanoma it was 87.1% (inactive) and 84% (inactive); in the assay on SK-MEL-2 melanoma, 94.8% (inactive) and 106% (inactive); in the assay with EKVX NSCLC it was 93.4% (inactive) and 92.3% (inactive). Moreover, the growth with SN12C renal is 90.1% (inactive) and 90.6% (inactive); in the assay on UO-31 renal it was 7.15% (active) and 16% (inactive); with TK-10 renal, 86.1% (inactive) and 127% (inactive); with ACHN renal, 53.2% (inactive) and 84.4% (inactive); in the assay with CAKI-1 renal it was 67.2% (inactive) and 77.6% (inactive); in the assay on A498 renal it was 68.6% (inactive) and 45.8% (inactive). Moreover, the growth is 77.4% (inactive) and 92.6% (inactive) in the assay with CCRF-CEM leukemia; 96.5% (inactive) and 92.7% (inactive) in the assay on MOLT-4 leukemia.
As for `CC1(C)[C@@H](OC(=O)CCC(=O)O)CC[C@]2(C)[C@H]3C(=O)C=C4[C@@H]5C[C@@](C)(C(=O)O)CC[C@]5(C)CC[C@@]4(C)[C@]3(C)CC[C@@H]12`, the growth with HCT-15 colon was 101% (inactive) and -39.6% (active); with HT29 colon, 103% (inactive) and -8.67% (active); in the assay on SNB-75 CNS it was -68.7% (active); in the assay on SNB-19 CNS, 102% (inactive) and -3.23% (active); in the assay with U251 CNS, 110% (inactive) and -91.2% (active); in the assay on PC-3 prostate, 103% (inactive) and -28.4% (active). The growth with SK-MEL-5 melanoma is 105% (inactive) and -82.7% (active); with UACC-62 melanoma it was 106% (inactive) and -80% (active); with LOX IMVI melanoma, 104% (inactive) and -50.8% (active); in the assay on SK-MEL-28 melanoma, 105% (inactive) and -66% (active); in the assay with SK-MEL-2 melanoma, 107% (inactive) and -59.9% (active); in the assay with EKVX NSCLC, 107% (inactive) and -33.4% (active). Besides, the growth was 102% (inactive) and -19.1% (active) in the assay on SN12C renal; 102% (inactive) and -96.1% (active) in the assay on UO-31 renal; 104% (inactive) and -36.8% (active) with TK-10 renal; 103% (inactive) and -79.6% (active) in the assay with ACHN renal; 100% (inactive) and -30.4% (active) in the assay on CAKI-1 renal; 112% (inactive) and -65.7% (active) with A498 renal. Besides, the growth is 92.6% (inactive) and -37.2% (active) in the assay with CCRF-CEM leukemia; 88.3% (inactive) and -35% (active) in the assay with MOLT-4 leukemia.
As to `Cc1cc(O)c2c(c1)C(=O)c1cc(O)cc(O)c1C2=O`, the growth in the assay on HCT-15 colon was 98.9% (inactive) and 92.2% (inactive); in the assay with HT29 colon, 105% (inactive) and 99.6% (inactive); in the assay on SNB-75 CNS it was 88% (inactive) and 86.7% (inactive); in the assay on SNB-19 CNS, 82.5% (inactive) and 94.2% (inactive); with U251 CNS, 92.1% (inactive) and 88.1% (inactive); in the assay with PC-3 prostate, 67% (inactive) and 77.9% (inactive). For the same compound, the growth in the assay with SK-MEL-5 melanoma was 48.9% (inactive) and 59.9% (inactive); in the assay with UACC-62 melanoma, 60.7% (inactive) and 83.6% (inactive); in the assay with LOX IMVI melanoma, 84.6% (inactive) and 86.5% (inactive); with SK-MEL-28 melanoma it was 87.7% (inactive); with SK-MEL-2 melanoma, 94.9% (inactive) and 85.1% (inactive); with EKVX NSCLC it was 68% (inactive) and 77.3% (inactive). Further, the growth in the assay with SN12C renal was 86.1% (inactive) and 91.1% (inactive); in the assay with UO-31 renal, 76.6% (inactive) and 71.2% (inactive); in the assay on TK-10 renal, 104% (inactive) and 95.4% (inactive); in the assay on ACHN renal, 87.8% (inactive) and 88.8% (inactive); with CAKI-1 renal it was 72.2% (inactive) and 95.2% (inactive); with A498 renal, 82.7% (inactive) and 75.8% (inactive). The growth is 82.5% (inactive) and 80% (inactive) in the assay with CCRF-CEM leukemia; 101% (inactive) and 85.9% (inactive) in the assay with MOLT-4 leukemia.
For `C#CCN(C)Cc1ccccc1`, the growth with HCT-15 colon was 104% (inactive) and 103% (inactive); in the assay with HT29 colon it was 108% (inactive) and 113% (inactive); in the assay on SNB-75 CNS it was 106% (inactive) and 115% (inactive); in the assay with SNB-19 CNS, 102% (inactive); in the assay on U251 CNS, 105% (inactive) and 101% (inactive); with PC-3 prostate, 100% (inactive) and 105% (inactive). In addition, the growth is 102% (inactive) and 106% (inactive) in the assay on SK-MEL-5 melanoma; 92.3% (inactive) with UACC-62 melanoma; 96.9% (inactive) and 102% (inactive) in the assay with LOX IMVI melanoma; 111% (inactive) and 114% (inactive) with SK-MEL-28 melanoma; 97.5% (inactive) and 104% (inactive) in the assay with SK-MEL-2 melanoma; 104% (inactive) and 95.2% (inactive) in the assay on EKVX NSCLC. Moreover, the growth in the assay on SN12C renal was 95.7% (inactive) and 82.5% (inactive); in the assay with UO-31 renal, 87.2% (inactive) and 93.2% (inactive); in the assay with TK-10 renal, 101% (inactive) and 231% (inactive); with ACHN renal it was 97.5% (inactive) and 105% (inactive); with CAKI-1 renal, 99% (inactive) and 69.1% (inactive); in the assay on A498 renal, 126% (inactive) and 96.3% (inactive). Moreover, the growth was 95.2% (inactive) and 131% (inactive) in the assay with CCRF-CEM leukemia; 106% (inactive) and 101% (inactive) in the assay on MOLT-4 leukemia.
In the case of `OC(COc1cccc2ccccc12)CN1CCN(c2ccc(Cl)cc2)CC1` (stereo not given), the growth was 87.4% (inactive) and 101% (inactive) with HCT-15 colon; 82.9% (inactive) and 88.9% (inactive) with HT29 colon; 73.7% (inactive) and 88% (inactive) in the assay with SNB-75 CNS; 87.6% (inactive) and 90.2% (inactive) in the assay on SNB-19 CNS; 69.9% (inactive) and 108% (inactive) in the assay with U251 CNS; 88.4% (inactive) in the assay with PC-3 prostate. Also, the growth in the assay with SK-MEL-5 melanoma was 87.6% (inactive) and 102% (inactive); in the assay on UACC-62 melanoma it was 98% (inactive) and 85% (inactive); with LOX IMVI melanoma it was 86.3% (inactive) and 82.2% (inactive); in the assay on SK-MEL-28 melanoma, 107% (inactive) and 114% (inactive); with SK-MEL-2 melanoma it was 103% (inactive) and 98.8% (inactive); with EKVX NSCLC it was 108% (inactive) and 94.9% (inactive). For the same compound, the growth in the assay on SN12C renal was 98.5% (inactive) and 97.8% (inactive); in the assay on UO-31 renal, 80.2% (inactive) and 63.6% (inactive); in the assay on TK-10 renal it was 70.8% (inactive) and 101% (inactive); with ACHN renal, 68.6% (inactive) and 102% (inactive); with CAKI-1 renal, 85.5% (inactive); in the assay with A498 renal it was 92.3% (inactive) and 77% (inactive). Further, the growth in the assay on CCRF-CEM leukemia is 83.3% (inactive); in the assay on MOLT-4 leukemia, 110% (inactive).
